Experimental findings from PubChem BioAssay (NCI) are described below.

What all share (assay): NCI-60 one-dose screen, 48 h (100 = growth as untreated, 0 = no growth, -100 = all killed)
Test [1] deals with NCI-H23 lung.
For test [2], the system named is NCI-H226 lung.
Test [3] has as its system NCI-H322M lung.
The test system of test [4] is HOP-62 NSCLC.
In test [5] the test system is NCI-H460 lung.
Test [6] has as its system HOP-92 NSCLC.
Test [7] relates to NCI-H522 lung.
The test system of test [8] is A549/ATCC NSCLC.
The test system of test [9] is 786-0 renal.
In test [10] the test system is COLO 205 colon.

About 83,000 compounds went through this panel and 20% of them were active in at least one assay; those are over-represented in the sample as a whole.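 For each line, cells grew in 96-well plates with the test compound present at a single concentration for 48 hours.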 A number with no mark means an inactive call. Activity calls are given as the source filed them. Rule for the calls: active = growth percent below 10; inactive = the rest.

Take `C=CCSc1nnc(-c2ccc(-c3nc4ccccc4[nH]3)cc2)o1`: the growth is 89.9% in [1] (10 µM unless noted); 95.5% in test [2] (10 µM unless noted); 97.7% in [3] (10 µM unless noted); 84.2% in test [4] (10 µM unless noted); 87.1% in test [5] (10 µM unless noted); 79.1% in test [6] (10 µM unless noted). Also, the growth in [7] (10 µM unless noted) was 70.4%; in [8] (10 µM unless noted) it was 73.5%; in [9] (10 µM unless noted), 77.6%; in test [10] (10 µM unless noted) it was 82.6%.

Regarding `CC[C@]12C=CCN3CC[C@]4(C(=C(C(=O)OC)C1)Nc1cc(OC)c([C@@H]5[C@H]6O[C@H]6[C@@]6(CC)CC(C(=O)OC)=C7Nc8cc(OC)ccc8[C@@]78CCN5[C@@H]68)cc14)[C@@H]32`, the growth in test [1] (10 µM unless noted) is 41.8%; in test [2] (10 µM unless noted), 72.3%; in test [3] (10 µM unless noted) it was 86.2%; in [4] (10 µM unless noted), 74.1%; in test [5] (10 µM unless noted) it was 29.9%; in test [6] (10 µM unless noted), 62.1%. The growth in test [7] (10 µM unless noted) was 64.8%; in test [8] (10 µM unless noted) it was 70.1%; in [9] (10 µM unless noted) it was 44.6%; in test [10] (10 µM unless noted), 57.7%.

As to `COc1ccc2c(c1)c(-c1cc(N)n3nc(-c4c[nH]c5ccccc45)cc3n1)cn2C`, the growth in test [1] (10 µM unless noted) is -69.9% (active); in test [2] (10 µM unless noted), -33.1% (active); in test [3] (10 µM unless noted), -53.5% (active); in [4] (10 µM unless noted) it was -71.5% (active); in [5] (10 µM unless noted), -69.7% (active); in test [6] (10 µM unless noted), -66.7% (active). For the same compound, the growth in test [7] (10 µM unless noted) was -70.4% (active); in [8] (10 µM unless noted), -88.1% (active); in test [9] (10 µM unless noted), -84.5% (active); in test [10] (10 µM unless noted), -83.9% (active).

Regarding `Cc1[nH]nc2ccc3nc(-c4cn[nH]c4C(F)(F)F)c4c(c3c12)CCCC4`, the growth is -8.3% (active) in test [1] (10 µM unless noted); -5.98% (active) in [2] (10 µM unless noted); 2.15% (active) in [3] (10 µM unless noted); 5.21% (active) in [4] (10 µM unless noted); 1.29% (active) in test [5] (10 µM unless noted); -18.3% (active) in [6] (10 µM unless noted). Also, the growth was -54% (active) in test [7] (10 µM unless noted), -2.97% (active) in [8] (10 µM unless noted), -21.2% (active) in test [9] (10 µM unless noted) and -18.6% (active) in [10] (10 µM unless noted).

As for `COc1ccc2[nH]c(O)c(N=Nc3nc(-c4ccc(Br)cc4)cs3)c2c1`, the growth is -6.52% (active) in [1] (10 µM unless noted); -36.4% (active) in test [2] (10 µM unless noted); 28.2% in test [3] (10 µM unless noted); -10.1% (active) in test [4] (10 µM unless noted); -35.4% (active) in test [5] (10 µM unless noted); -34.4% (active) in [6] (10 µM unless noted). Besides, the growth in test [7] (10 µM unless noted) is 19.1%; in test [8] (10 µM unless noted) it was -41.3% (active); in [9] (10 µM unless noted), -81.3% (active); in test [10] (10 µM unless noted) it was -13.2% (active).

For `CC/C(=C(/c1ccc(O)cc1)c1ccc(OCCN(C)C(=O)COCCOCCNC(=O)Cc2ccc3c(c2)CN([C@@H]2CCC(=O)NC2=O)C3=O)cc1)c1ccccc1`, the growth in test [1] (1 µM) was 101%; in test [1] (10 µM), 97.4%; in [2] (1 µM), 93.8%; in [2] (10 µM) it was 39.9%; in test [3] (1 µM) it was 93.9%; in test [3] (10 µM) it was 64.1%. Further, the growth in test [4] (1 µM) was 91.6%; in test [4] (10 µM), 38.8%; in test [5] (1 µM), 125%; in test [5] (10 µM), 110%; in test [6] (1 µM) it was 15.5%; in test [6] (10 µM) it was 12.7%. The growth in test [7] (1 µM) is 93.6%; in test [7] (10 µM), 88.1%; in test [8] (1 µM) it was 102%; in test [8] (10 µM), 88.1%; in test [9] (1 µM) it was 96%; in [9] (10 µM), 80.7%. Further, the growth in test [10] (1 µM) is 96.4%; in test [10] (10 µM), 31.2%.

`COc1cc2cc(C(=O)N3C[C@@H](CCl)c4c3cc(OC(=O)N(C)CCSSCCN3CCOCC3)c3ccccc43)[nH]c2c(OC)c1OC`: the growth in test [1] (10 µM unless noted) is -66.9% (active); in [2] (10 µM unless noted) it was -17.2% (active); in [3] (10 µM unless noted), 1.49% (active); in [4] (10 µM unless noted), -49.4% (active); in [5] (10 µM unless noted) it was 0.904% (active); in test [6] (10 µM unless noted) it was -16.1% (active). Further, the growth in test [7] (10 µM unless noted) was -42.8% (active); in [8] (10 µM unless noted), -9.46% (active); in [9] (10 µM unless noted), -65% (active); in [10] (10 µM unless noted) it was -80.4% (active).

With `Cc1cc(C)c2[nH]c(=O)c(C(c3nnnn3Cc3ccc4c(c3)OCO4)N3CCN(C)CC3)cc2c1` (stereo not given), the growth in test [1] (10 µM unless noted) was 105%; in test [2] (10 µM unless noted), 102%; in [3] (10 µM unless noted) it was 107%; in [4] (10 µM unless noted) it was 111%; in test [5] (10 µM unless noted), 112%; in test [6] (10 µM unless noted) it was 99.9%. Further, the growth in test [7] (10 µM unless noted) was 120%; in test [8] (10 µM unless noted), 105%; in test [9] (10 µM unless noted), 97.9%; in test [10] (10 µM unless noted), 114%.

As to `COc1ccc2c(c1)C(Sc1ccc(Br)cc1)c1c(nc(N)c(C#N)c1N)O2` (stereo not given), the growth in test [1] (10 µM unless noted) is 79.1%; in [2] (10 µM unless noted), 83.1%; in [3] (10 µM unless noted), 84.2%; in [4] (10 µM unless noted) it was 93.7%; in test [5] (10 µM unless noted), 82.4%; in test [6] (10 µM unless noted), 111%. For the same compound, the growth is 77.1% in test [7] (10 µM unless noted), 89.7% in [8] (10 µM unless noted), 83% in [9] (10 µM unless noted) and 90% in test [10] (10 µM unless noted).

On to `Cn1cc(Nc2ncnc(-c3ccc(N4CCCC4)c(C#N)c3)n2)cn1`, for which the growth in [1] (10 µM unless noted) was 86%; in test [2] (10 µM unless noted), 60.6%; in [3] (10 µM unless noted) it was 50.5%; in test [4] (10 µM unless noted), 90.3%; in test [5] (10 µM unless noted), 50.1%; in [6] (10 µM unless noted) it was 97.6%. Further, the growth in [7] (10 µM unless noted) was 8.98% (active); in test [8] (10 µM unless noted) it was 83.7%; in test [9] (10 µM unless noted) it was 59.8%; in [10] (10 µM unless noted), 72%.

Turning to `COc1cc(/C=C/C(=O)c2cnn(-c3cc(=O)[nH]c4ccc(C)cc34)c2C)cc(OC)c1OC`, the growth in test [1] (10 µM unless noted) was -45% (active); in test [2] (10 µM unless noted), -17.8% (active); in [3] (10 µM unless noted), 9.59% (active); in test [4] (10 µM unless noted), 2.27% (active); in test [5] (10 µM unless noted) it was 8.08% (active); in [6] (10 µM unless noted), 50.6%. Further, the growth was -87.1% (active) in test [7] (10 µM unless noted), 6.23% (active) in test [8] (10 µM unless noted), -27% (active) in test [9] (10 µM unless noted) and -91.6% (active) in test [10] (10 µM unless noted).

Regarding `Cc1ccc(C2CC(c3ccc(NC(=S)Nc4ccccc4)cc3)=NN2c2ccc(S(N)(=O)=O)cc2)cc1` (stereo not given), the growth in [1] (10 µM unless noted) is 23.6%; in test [2] (10 µM unless noted), -7.72% (active); in [3] (10 µM unless noted), 45.6%; in test [4] (10 µM unless noted) it was 34.6%; in [5] (10 µM unless noted), -11.1% (active); in [6] (10 µM unless noted), 7.59% (active). The growth was 15.8% in [7] (10 µM unless noted), 15.1% in test [8] (10 µM unless noted), 18.6% in [9] (10 µM unless noted) and -3.89% (active) in test [10] (10 µM unless noted).
